Assay [1] is described as follows: Nuclear factor erythroid 2-related factor 2/antioxidant responsive element (Nrf2/ARE) small molecule agonists: qHTS cell viability counter screen in human keratinocytes (AID 1919968; active = well fitted cell-killing curve with a large enough effect in the repeat runs; note: nearly all actives have a fitted effect of over 55% in size). The essentials:
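KeratinoSens cells (HaCaT keratinocytes stably carrying an ARE-luciferase reporter) were seeded at 1,500 cells/well and rested 5 h at 37 C/5% CO2. They were then exposed to compounds in DMSO for 23 h. Viability was read by CellTiter-Fluor fluorescence after 1 h.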
On the technique in general: In qHTS, concentration-response curves come from the screen itself.

Assay [2] in a line: Nuclear factor erythroid 2-related factor 2/antioxidant responsive element (Nrf2/ARE) small molecule agonists: luciferase reporter gene qHTS assay in human keratinocytes (AID 1919969; note: nearly all actives have a fitted effect of over 35% in size; note: potency is the fitted concentration of half-maximal effect). (Reporter assays use an easily measured gene product as a stand-in for the process of interest.)
Assay [3] addresses Gonadotropin-releasing hormone receptor (Homo sapiens) (UniProt P30968). The assay is described as follows: Human gonadotropin-releasing hormone receptor (GnRHR) small molecule agonists, calcium flux assay in GnRHR-HEK293 cells (AID 1920063). Note: nearly all actives have a fitted effect of over 35% in size. The essentials:
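HEK293 cells stably expressing human GnRHR were plated 18 h at 37 °C, loaded with calcium dye 1 h at 37 °C, then given compound in agonist mode; fluorescence (Ex/Em 480/540) read kinetically for 3 min at 1 s intervals.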
In general terms: Calcium assays in cells follow changes in intracellular calcium, usually with a dye or a luminescent sensor.

A short description of assay [4]: p53 small molecule agonists, cell-based qHTS assay with human liver microsomes (AID 1963577).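 Note: p53 response element beta-lactamase reporter cells with liver microsomes plus NADPH.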 The essentials:
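p53RE-bla cells; 5 h settle, 37 C/5% CO2; cpd + HLM 0.5 mg/mL + NADPH 0.5 mg/mL (final); 16 h 37 C; LiveBLAzer 2 h RT dark; fluorescence readout.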

Assay [5] is described as follows: p53 small molecule agonists, cell-based qHTS assay with rat liver microsomes (AID 1963578). The method in brief:
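Rat liver microsome activation: microsomes 0.5 mg/mL, NADPH 0.5 mg/mL final; p53RE-bla cells, 16 h 37 C; LiveBLAzer readout, 2 h RT dark.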

The nature of assay [6]: p53 small molecule agonists, cell-based qHTS assay with human liver microsomes: qHTS cell viability counter screen (AID 1963579). Note: nearly all actives have a fitted effect of over 45% in size. The method in brief:
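Luminescent CellTiter-Glo read-out, 30 min at room temperature, gauged cytotoxicity in p53RE-bla cells exposed 16 h at 37 C to DMSO-dissolved compounds with metabolic activation by human liver microsomes and NADPH, each 0.5 mg/mL final.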

The nature of assay [7]: p53 small molecule agonists, cell-based qHTS assay with rat liver microsomes: qHTS cell viability counter screen (AID 1963580). Note: nearly all actives have a fitted effect of over 45% in size. The essentials:
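p53RE-bla HCT-116 cells were exposed 16 h at 37 C to compounds with rat liver microsomes (0.5 mg/mL) and NADPH (0.5 mg/mL). Viability was measured in the same wells as ATP content by CellTiter-Glo luminescence.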

Assay [8] can be described thus: p53 small molecule agonists, cell-based qHTS assay: qHTS cell viability counter screen (AID 1963581). Note: nearly all actives have a fitted effect of over 45% in size. The essentials: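 p53RE-bla HCT-116 cells were exposed to compounds for 16 h at 37 C; after the beta-lactamase FRET read in the same wells, CellTiter-Glo was added and luminescence (intracellular ATP) read after 30 min at room temperature.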
The nature of assay [9]: p53 small molecule agonists, cell-based qHTS assay (AID 1963582; active = well fitted activation curve with a large enough effect in the signal ratio in the repeat runs, not every such curve was filed as active; the % refers to the signal ratio). The method in brief: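 p53RE-bla beta-lactamase reporter cells rested 5 h at 37 C/5% CO2, then received compounds in DMSO by pin transfer and were incubated 16 h at 37 C. LiveBLAzer B/G FRET substrate was loaded for 2 h at room temperature before fluorescence reading.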
The target of assay [10] is 5-hydroxytryptamine receptor 2A (Homo sapiens) (UniProt P28223). Put plainly: 5-hydroxytryptamine receptor 2A (HTR2A) small molecule antagonists, cell-based qHTS assay (AID 1963586). Note: nearly all actives have a fitted effect of over 45% in size. Note: potency is the fitted concentration of half-maximal effect. The method in brief: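 Antagonist-mode intracellular calcium assay: DOI (4 nM) added after 5 min compound pre-incubation at room temperature to dye-loaded HTR2A-CHO cells. Fluorescence followed for 3 min, sampled every second.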

For assay [11] the target is unchanged. The assay is described as follows: 5-hydroxytryptamine receptor 2A (HTR2A) small molecule agonists, cell-based qHTS assay (AID 1963587). Note: nearly all actives have a fitted effect of over 30% in size. The essentials: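 CHO cells stably expressing human HTR2A, plated 18 h, loaded with calcium dye 1 h at 37 C. Agonist mode: compounds added and intracellular calcium fluorescence recorded kinetically for 2 min at 1 sec intervals.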

Assay [12] has as its target Muscarinic acetylcholine receptor M1 (Homo sapiens) (UniProt P11229). Put plainly: Cholinergic receptor muscarinic 1 (CHRM1) small molecule antagonists, cell-based qHTS assay (AID 1963588). Note: nearly all actives have a fitted effect of over 40% in size. The method in brief: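 CHRM1-CHO calcium-flux assay, antagonist mode. Cells were seeded 18 h, dye-loaded 1 h at 37 C and given compound for 5 min at RT, then acetylcholine was added at 50nM. FDSS fluorescence was read 3 min; 15 concentrations, three runs.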

Assay [13] has the same target. The assay is described as follows: Cholinergic receptor muscarinic 1 (CHRM1) small molecule agonists, cell-based qHTS assay (AID 1963589). Note: nearly all actives have a fitted effect of over 35% in size. The method in brief: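 CHO cells stably expressing human CHRM1, seeded 18 h at 37 C/5% CO2, dye-loaded 1 h at 37 C, then given compound in agonist mode; intracellular calcium fluorescence read kinetically at 1 s intervals. Fifteen concentrations, three independent runs.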

The nature of assay [14]: cAMP Responsive Elements (CRE) small molecule agonists, cell-based qHTS assay (AID 1963590). The method in brief:
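CRE-bla HEK 293T cells in DMEM with 10% dialyzed FBS, NEAA, pyruvate and 25 mM HEPES were plated 18 h at 37 C/5% CO2, then exposed to compounds in DMSO for 3 h before LiveBLAzer B/G FRET substrate addition.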

Assay [15] in a line: cAMP Responsive Elements (CRE) small molecule antagonists, cell-based qHTS assay (AID 1963591; active = well fitted inhibition curve with a large enough effect in the signal ratio in the repeat runs, not every such curve was filed as active; the % refers to the signal ratio). The method in brief:
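CRE-bla HEK293T cells were plated 18 h at 37 °C/5% CO2, pinned with compound in DMSO, then stimulated with NKH477 at 0.25 uM final for 3 h. LiveBLAzer B/G FRET substrate was added and plates incubated 2 h at room temperature.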

For assay [16], the target named is Beta-2 adrenergic receptor (Homo sapiens) (UniProt P07550). The assay is described as follows: Adrenergic beta2 receptor (ADRB2) small molecule antagonists, cell-based qHTS assay (AID 1963592). Note: series mostly up to about 92 µM; nearly all actives have a fitted effect of over 50% in size. The essentials:
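Cells (CHO, stable ADRB2 overexpression) incubated 18-20hr at 37C; compounds added from DMSO; agonist mix (1nM isoproterenol, 100uM IBMX, 25uM Ro-20-1724) added; 0.5hr RT; d2-cAMP and anti-cAMP-cryptate added; 1hr RT; 665/615 nm read.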

For assay [17] the target is unchanged. Put plainly: Adrenergic beta2 receptor (ADRB2) small molecule agonists, cell-based qHTS assay (AID 1963593).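 Note: CHO cells stably overexpressing human ADRB2.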 The method in brief:
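CHO cells stably over-expressing ADRB2 were plated overnight at 37C, then dosed with compounds plus a stimulation mix containing 100uM IBMX and 25uM Ro-20-1724 for 0.5hr at room temperature. cAMP was measured by HTRF competition, 1hr.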

Assay [18] deals with D(2) dopamine receptor (Homo sapiens) (UniProt P14416). The assay is described as follows: Dopamine D2 receptor (DRD2) small molecule agonists, cell-based qHTS assay (AID 1963594). Note: nearly all actives have a fitted effect of over 35% in size. The essentials: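 HEK293 cells stably expressing human DRD2, pre-treated with PDE inhibitor Ro20-1724 (0.1 mM final) and compound 10 min at room temperature, then stimulated with NKH477 (200nM […]) for 30 min. cAMP read by HTRF (665/620 nm).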

Assay [19] has the same target. The assay is described as follows: Dopamine D2 receptor (DRD2) small molecule antagonists, cell-based qHTS assay (AID 1963595; active = well fitted inhibition curve with a large enough effect in the signal ratio in the repeat runs, with a control signal flat; the % refers to the signal ratio). The essentials:
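Antagonist mode in DRD2-HEK293 cells: after compound addition with 0.1 mM Ro20-1724, cells received quinpirole (12 nM) and NKH477 (200 nM) for 30 min at room temperature; HTRF cAMP read after 1 h detection.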

A short description of assay [20]: G protein-coupled receptor (GPCR) small molecule agonists, calcium flux assay: HEK293 wild type cell line counter screen (AID 1920065). The method in brief: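 Cells were plated and cultured 18 h at 37 C/5% CO2, then loaded with calcium dye for 1 h at 37 C. Compounds in DMSO were pin-transferred in agonist mode, and fluorescence (Ex/Em 480/540) was read kinetically for 3 min at 1 s intervals.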

“And” between values parts separate entries of the source, which are not always exact repeats. Equal entries are not always repeated. Results filed as inconclusive are left out. Some compounds were tested as several samples or in several runs, with calls that do not always agree. The source made the active and inactive calls. Unless noted, calls come from the whole dose curve.

Sequence of 5-hydroxytryptamine receptor 2A (Homo sapiens) (P28223 whole entry, looked up): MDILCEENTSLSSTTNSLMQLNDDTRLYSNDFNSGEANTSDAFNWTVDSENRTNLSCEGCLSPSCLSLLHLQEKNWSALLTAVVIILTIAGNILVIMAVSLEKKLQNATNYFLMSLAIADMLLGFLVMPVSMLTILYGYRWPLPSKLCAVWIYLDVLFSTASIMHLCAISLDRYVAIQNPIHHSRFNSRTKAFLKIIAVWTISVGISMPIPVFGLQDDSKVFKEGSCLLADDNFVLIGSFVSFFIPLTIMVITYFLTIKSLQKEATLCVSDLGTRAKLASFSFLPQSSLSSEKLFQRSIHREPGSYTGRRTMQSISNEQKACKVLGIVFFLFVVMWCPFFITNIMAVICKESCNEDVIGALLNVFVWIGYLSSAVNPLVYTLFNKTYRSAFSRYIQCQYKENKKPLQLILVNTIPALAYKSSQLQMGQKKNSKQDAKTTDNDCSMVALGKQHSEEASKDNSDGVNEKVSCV
Sequence of Gonadotropin-releasing hormone receptor (Homo sapiens) (P30968 whole entry, looked up): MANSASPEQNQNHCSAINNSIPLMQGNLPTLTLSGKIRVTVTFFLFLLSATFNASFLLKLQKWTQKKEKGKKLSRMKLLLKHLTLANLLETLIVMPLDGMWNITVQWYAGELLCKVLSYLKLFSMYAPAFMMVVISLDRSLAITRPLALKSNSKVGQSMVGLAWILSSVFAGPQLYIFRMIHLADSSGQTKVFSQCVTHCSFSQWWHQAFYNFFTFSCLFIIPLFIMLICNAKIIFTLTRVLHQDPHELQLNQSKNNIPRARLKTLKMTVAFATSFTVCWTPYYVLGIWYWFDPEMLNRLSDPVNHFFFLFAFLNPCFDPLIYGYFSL
Sequence of Muscarinic acetylcholine receptor M1 (Homo sapiens) (P11229 whole entry, looked up): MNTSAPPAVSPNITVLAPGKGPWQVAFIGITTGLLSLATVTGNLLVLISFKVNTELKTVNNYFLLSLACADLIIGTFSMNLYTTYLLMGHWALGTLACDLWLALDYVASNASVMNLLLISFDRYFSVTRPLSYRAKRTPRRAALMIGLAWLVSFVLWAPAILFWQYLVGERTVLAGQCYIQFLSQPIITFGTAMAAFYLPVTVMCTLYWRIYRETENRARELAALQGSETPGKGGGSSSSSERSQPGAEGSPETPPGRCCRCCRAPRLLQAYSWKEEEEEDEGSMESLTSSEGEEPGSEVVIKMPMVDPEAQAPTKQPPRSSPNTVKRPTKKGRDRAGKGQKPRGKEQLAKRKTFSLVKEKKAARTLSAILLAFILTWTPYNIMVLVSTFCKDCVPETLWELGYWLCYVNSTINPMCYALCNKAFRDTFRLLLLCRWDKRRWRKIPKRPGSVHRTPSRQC
Sequence of D(2) dopamine receptor (Homo sapiens) (P14416 whole entry, looked up): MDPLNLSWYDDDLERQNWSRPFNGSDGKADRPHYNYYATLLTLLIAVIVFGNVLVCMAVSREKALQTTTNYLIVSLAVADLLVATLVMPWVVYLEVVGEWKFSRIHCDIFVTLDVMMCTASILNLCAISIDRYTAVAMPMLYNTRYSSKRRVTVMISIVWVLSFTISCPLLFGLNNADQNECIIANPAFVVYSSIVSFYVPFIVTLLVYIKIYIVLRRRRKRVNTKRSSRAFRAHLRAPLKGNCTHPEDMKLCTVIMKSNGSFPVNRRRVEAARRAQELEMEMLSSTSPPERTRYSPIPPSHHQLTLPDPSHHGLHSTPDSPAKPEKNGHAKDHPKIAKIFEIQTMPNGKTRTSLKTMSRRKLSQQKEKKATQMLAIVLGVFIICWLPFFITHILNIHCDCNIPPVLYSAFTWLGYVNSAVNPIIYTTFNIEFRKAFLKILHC
Sequence of Beta-2 adrenergic receptor (Homo sapiens) (P07550 whole entry, looked up): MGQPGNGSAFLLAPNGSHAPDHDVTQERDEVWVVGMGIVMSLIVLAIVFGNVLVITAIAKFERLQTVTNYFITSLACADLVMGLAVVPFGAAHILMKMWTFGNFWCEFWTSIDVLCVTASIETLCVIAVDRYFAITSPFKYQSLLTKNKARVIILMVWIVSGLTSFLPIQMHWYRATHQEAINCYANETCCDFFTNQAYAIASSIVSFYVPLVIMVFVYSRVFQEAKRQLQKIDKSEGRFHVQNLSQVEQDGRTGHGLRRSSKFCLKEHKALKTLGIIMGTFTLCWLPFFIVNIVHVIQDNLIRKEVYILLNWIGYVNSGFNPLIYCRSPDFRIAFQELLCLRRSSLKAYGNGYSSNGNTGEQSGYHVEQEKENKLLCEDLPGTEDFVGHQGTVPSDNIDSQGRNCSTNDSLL

`COC(C)COC(C)COC(C)CO` (centres undefined): the Potency result in assay [1], in assay [2], in assay [3], in assay [4], in assay [5] and in assay [6] was “inactive” in each case. The Potency result in assay [7], in [8], in assay [9], in [10], in assay [11] and in assay [12] was “inactive” each time. For the same compound, the Potency entry in assay [13], in assay [14], in assay [15], in assay [16], in [17] and in [18] was “inactive” in each case. Further, the Potency entry in assay [19] was “inactive”.
For `CN1C(C(=O)Nc2ccccn2)=C(O)c2ccccc2S1(=O)=O`, the Potency entry in assay [1], in assay [2], in assay [3], in assay [4], in assay [5] and in assay [7] was “inactive” throughout. The Potency result in [8], in assay [9], in assay [14], in [15], in assay [16] and in assay [18] was “inactive” each time. Further, the Potency entry in assay [19] was “inactive”.
Take `Cc1cccc(C)c1`: the Potency entry in [1], in assay [2], in assay [3], in assay [20], in assay [6] and in assay [8] was “inactive” each time. Further, the Potency entry in [10], in [11], in assay [12], in assay [14], in assay [15] and in assay [16] was “inactive” in each case. For the same compound, the Potency result in assay [17], in assay [18] and in [19] was “inactive” each time.
Take `OC(Cn1cncn1)(Cn1cncn1)c1ccc(F)cc1F`: the Potency entry in assay [1], in assay [2], in assay [3], in [4], in assay [5] and in [6] was “inactive” in each case. Also, the Potency entry in [7], in assay [8], in [9], in assay [14], in assay [16] and in assay [17] was “inactive” each time. Moreover, the Potency entry in assay [18] and in assay [19] was “inactive” throughout.
In the case of `O=C(O)CS`, the Potency result in [1], in assay [3], in [20], in assay [7], in [8] and in assay [10] was “inactive” each time. Moreover, the Potency result in assay [11], in assay [13], in assay [14], in assay [15], in assay [16] and in assay [17] was “inactive” each time. Also, the Potency entry in assay [18] and in [19] was “inactive” in each case. For the same compound, the Potency result in [2] is “inactive and 61.6 µM (active)”.
Consider `O=C(O)Cc1ccccc1Nc1c(Cl)cccc1Cl`, for which the Potency result in [1], in assay [2], in assay [3], in [5], in assay [6] and in assay [7] was “inactive” in each case. In addition, the Potency entry in assay [8], in assay [9], in assay [14], in assay [15], in assay [16] and in assay [17] was “inactive” in each case. Also, the Potency entry in [18] and in assay [19] was “inactive” in each case.
As to `O=C(O)/C=C\C(=O)O`, the Potency result in [1], in assay [2], in assay [3], in assay [20], in [11] and in assay [12] was “inactive” each time. Further, the Potency entry in assay [13], in [14], in assay [15], in assay [16], in assay [18] and in assay [19] was “inactive” in each case. In addition, in [10], the Potency was 27.5 µM (active) and 3.75 µM (active) and inactive.
Take `COc1ccc(NC(C)=O)cc1N`: the Potency result in assay [1], in [2], in assay [3], in assay [20], in [7] and in [8] was “inactive” throughout. Further, the Potency entry in [10], in assay [11], in [12], in assay [13], in [14] and in assay [15] was “inactive” in each case. Moreover, the Potency entry in assay [16], in assay [18] and in [19] was “inactive” in each case.
Consider `CCC(=O)/C=C/C1C(C)=CCCC1(C)C` (centres undefined), for which the Potency result in assay [1], in [2], in assay [3], in assay [4], in [5] and in [6] was “inactive” throughout. In addition, the Potency result in assay [7], in assay [8], in assay [11], in [12], in [13] and in [14] was “inactive” each time. The Potency entry in assay [15], in assay [16], in [18] and in assay [19] was “inactive” in each case.

(Values after PubChem BioAssay (Tox21).)
